# Screening data (PubChem BioAssay)
# GLP1R ag = qHTS of GLP-1 Receptor Agonists. Glucagon-like peptide 1 receptor (Homo sapiens), P43220. HEK293 GLP-1R CRE-luciferase, luminescence, 4-6 h; cells express a hypersensitive GLP-1R form. Potency, µM (highest dose often 45.6 µM), without a hit: at the highest dose activation, usual class: activators. hit rate 0.007% among 380,000. AID 624172, 2012; also: potency is read from the fitted curve at half-maximal effect; % of control where 0% means no effect
# ClpP mod = qHTS Assay for Activators of ClpP; ATP-dependent Clp protease proteolytic subunit (Bacillus subtilis (strain 168)), P80244; purified B. subtilis ClpP, FRET peptide cleavage, 20 min; Potency, µM (doses to about 57.5 µM), for inactives: at the highest dose activity change, negative = active; hit rate 1.9% among 340,000; AID 651965, 2013; active = well fitted falling curve with a large enough effect; inconclusive = small, poorly fitted or top-dose-only effect; inactive = no such curve, though single readings can be large or run the other way; also: potency is read from the fitted curve at half-maximal effect; the source files actives as falling curves though it sought activators and does not explain the sign; nearly all actives have a fitted effect of over 65% in size
# Target sequence (P80244 whole entry, looked up): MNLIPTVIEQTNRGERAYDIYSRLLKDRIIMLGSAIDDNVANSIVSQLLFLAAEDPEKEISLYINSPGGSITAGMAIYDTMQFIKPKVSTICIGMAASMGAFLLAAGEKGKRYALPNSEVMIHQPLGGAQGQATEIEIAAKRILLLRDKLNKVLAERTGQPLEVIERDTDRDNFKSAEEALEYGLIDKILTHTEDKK
#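 Buffer: 100 mM Tris/HCl pH8, 100 mM KCl, 0.05% low protease BSA, 2.5% glycerol, 0.01% Tween-20. ClpP 10 microg/mL final; 20 min RT; delta FRET normalized to ADEP and DMSO controls.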
# DRD3 antagonist = qHTS of D3 Dopamine Receptor Antagonist: qHTS | D(3) dopamine receptor (Homo sapiens), P35462 | D3R cells, DiscoveRx beta-arrestin luminescence, antagonist mode; stronger effect = lower value | max response, negative = inhibition, % | hit rate 2.5% among 360,000; in the data active = max response below about -50%; inconclusive = no clear call, values can overlap the other calls; also: % is scaled to controls: 0 for no effect and ±100 for the full control effect
# Target sequence (P35462 whole entry, looked up): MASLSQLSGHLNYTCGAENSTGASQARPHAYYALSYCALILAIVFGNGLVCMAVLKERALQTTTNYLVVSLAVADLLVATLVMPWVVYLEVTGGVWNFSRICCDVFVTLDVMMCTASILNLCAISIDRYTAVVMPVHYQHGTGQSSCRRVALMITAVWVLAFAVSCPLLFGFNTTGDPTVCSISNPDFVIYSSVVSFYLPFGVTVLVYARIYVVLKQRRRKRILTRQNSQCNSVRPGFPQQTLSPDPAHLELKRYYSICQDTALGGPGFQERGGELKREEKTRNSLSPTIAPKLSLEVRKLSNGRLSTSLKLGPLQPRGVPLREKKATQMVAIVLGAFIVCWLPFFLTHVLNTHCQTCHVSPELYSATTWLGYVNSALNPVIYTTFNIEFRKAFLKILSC
#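 Cells expressing the human receptor were seeded at 1500 cells/well, incubated overnight at 37 degrees C in 5% CO2, then exposed to library compounds with dopamine controls for 90 minutes at 37 degrees C before luminescent detection.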
# GLP1R cytotox = qHTS of GLP-1 Receptor Inverse Agonists: Cytotox Screen. HEK293 cAMP-luciferase reporter cells, luminescence, 24 h. Potency, µM (top dose mostly 38.3 µM), without a hit: at the top dose activity change, negative = inhibition, actives largely listed as inhibitors. hit rate 0.13% among 410,000. AID 624418, 2012;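 also: loss of luciferase light is scored as toxicity; potency is read from the fitted curve at half-maximal effect; % is scaled to controls: 0 for no effect and ±100 for the full control effect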
#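 Quantitative HTS format, 1536 wells, 200 cells/uL seeded. Compounds: 23 nL, 24 h, 37 °C. Detection: luciferase reagent, luminescence at 12 min RT; decreased signal taken as cytotoxic.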
# GLP-1R inv ag = qHTS of GLP-1 Receptor Inverse Agonists (Inhibition Mode); HEK293 GLP-1R CRE-luciferase, luminescence, 24 h; GLP-1R form is constitutively active; hit rate 1.6% among 410,000; Glucagon-like peptide 1 receptor (Homo sapiens), P43220; Potency, µM (doses to about 38.3 µM), inactives show at the highest dose activity change, negative = inhibition, hits mostly inhibitors; also: potency is read from the fitted curve at half-maximal effect; % is scaled to controls: 0 for no effect and ±100 for the full control effect; nearly all actives have a fitted effect of over 55% in size
#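 Using stably transfected HEK293 (constitutively active GLP-1R, cAMP-luciferase reporter), compounds were incubated 24 hr and luciferase measured by luminescence.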
# DRD3 agonist = qHTS of D3 Dopamine Receptor Agonist: qHTS; D(3) dopamine receptor (Homo sapiens), P35462; D3R DiscoveRx beta-arrestin cells, luminescence, 90 min; max activation, %; hit rate 0.58% among 410,000; in the data active = max activation above about 30%; also: 0% is about no effect
#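 Agonist mode: compounds and dopamine controls were applied to plated cells for 90 min at 37 degrees C after an overnight attachment at 1500 cells/well. Luminescent read-out followed 30 - 60 minutes at room temperature with DiscoveRx detection reagent.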
# Numbers without * were called inactive; i = inactive; ? = inconclusive; · = no result given; ! = repeats disagree; [ ] = remark or other dose. An excerpt weighted towards active compounds, which were near 5.7% of everything screened. Unless noted, calls follow the shape of the dose curve; as a rule, active = well fitted curve in the direction sought with a large enough effect; inconclusive = small, poorly fitted or top-dose-only effect, or another doubt; inactive = no such curve, though single readings can be large; an effect the other way counts as inactive or inconclusive.
SMILES,GLP1R ag,ClpP mod,DRD3 antagonist,GLP1R cytotox,GLP-1R inv ag,DRD3 agonist
CCOC(=O)CN(C(=O)CSc1nnc2c(n1)[nH]c1ccc(F)cc12)c1ccccc1,-1%,0%,-60*,?,?,-10
Cc1ccc(F)cc1CNC(=O)c1cc(COc2ccc3ncccc3c2)on1,14%,·,-4,-13%,?,4
CNC(=S)N/N=C/c1c(C)cccc1Cl,6%,-3%,3,?,?,-17
O=C(c1nc2ccccn2c1CNCCCn1ncc2ccccc21)N1CCCC1,7%,·,-12,2%,-1%,-26
Cc1cc(N2CCN(Cc3cn(C)nc3-c3cccc(Cl)c3)CC2)cc(C)n1,-1%,·,-14,?,?,4
COc1cc(N(C)C)c(OC)cc1C=C1C=CC=C1,·,0%,·,·,·,·
COc1ccc([N+](=O)[O-])cc1NC(=O)CCN1CCN(c2ccccc2OC)CC1,3%,1%,-76*,-14%,2%,6
Cn1c(Oc2ccc(F)cc2)c(C=O)c2ccccc21,5%,·,?,-12%,10µM*,-30
O=C(Oc1ccc(Cl)c2cccnc12)c1ccco1,-9%,-1%,-138*,?,?,-40
COc1ccc(NC(=O)c2ccc(S(=O)(=O)N(C)C)cc2)cc1OC,-3%,-2%,-2,21%,20%,10
COc1ccc(-c2oc3ncn4nc(COc5ccccc5C)nc4c3c2-c2ccc(OC)cc2)cc1,·,4%,·,-1%,8%,9
CN1CCN(Cc2cc(Cl)c3cccnc3c2OC(=O)c2cccs2)CC1,0%,0%,7,?,?,5
O=C(C=Cc1ccccc1O)c1ccccc1O,6%,·,-10,-16%,7.9µM*,-9
O=C1CC(c2ccccc2Oc2cccc(Cl)c2)C(n2cncn2)C(=O)C1C1NCCc2ccccc21 (stereo not given),-1%,-3%,-28,-10%,?,-5
O=C(CCn1cnc2ccccc2c1=O)NCc1ccccc1,3%,-1%,·,2%,-14%,-9
CCOC(=O)c1[nH]c2ccc(OC)cc2c1NC(=O)CCN1CCC(C)CC1,-9%,28µM*,0,-9%,-18%,-16
COc1ccc(CCNC(=O)CCc2c(C)c3cc4c(C)coc4cc3oc2=O)cc1,·,-21%,·,1%,13%,7
Cc1ccc(C(O)(C(=O)NNc2ccccn2)c2ccc(C)cc2)cc1,4%,·,-7,-3%,33%,0
COc1ccc(-c2cc(C(=O)N3CCN(c4cccc(C)c4C)CC3)c3ccccc3n2)cc1OC,-1%,25µM*,16,4%,?,29
COc1ccc(N2CCN(C(=O)c3ccccc3NS(=O)(=O)c3ccc(C)cc3)CC2)cc1,5%,13µM*,?,7%,3%,-3
CNCC[C@@H](Oc1ccccc1C)c1ccccc1,9%,-1%,-57*,14%,?,-57
Oc1c(Br)cc(Cl)cc1C=Nc1ccccc1Br,0%,-1%,-73*,44%,-20%,-20
COc1ccc(OC)c(NC(=O)C2CC(=O)N(CCc3ccccc3)C2)c1 (stereo not given),3%,-7%,-3,0%[0.307 µM],14%[0.307 µM],1
COc1cc2ccccc2cc1C(=O)N(CCN(C)C)c1nc2c(C)cccc2s1,3%,-7%,-20,-6%,?,-17
Cc1ccc2c(/C=C/c3ccc(N(C)C)cc3)ccnc2c1C,·,1%,·,·,·,·
SMILES,GLP1R ag,ClpP mod,DRD3 antagonist,GLP1R cytotox,GLP-1R inv ag,DRD3 agonist
Cc1ccc(Sc2nnc(Cc3ccccc3)c3ccccc23)cc1,1%,-4%,-51*,10%,0%,-61
O=C(C1CCC(CNS(=O)(=O)c2cccs2)CC1)N1CCN(c2ccc(Cl)cc2)CC1 (stereo not given),-2%,-2%,98,-10%,?,41*!
O=C(/C=C/c1ccc(OCCCF)cc1)N1CCN(Cc2ccccc2)CC1,26%,·,?,-7%,10µM*,-18
O=C(Nc1cccc(Cl)c1)C1CCCN(c2ncnc3c2nc2n3CCCCC2)C1 (stereo not given),·,-2%,·,?,46%,-9
Cc1cc(C)n2nc(C(=O)N3CCCC(N4CCN(c5ccccc5C)CC4)C3)cc2n1 (stereo not given),3%,28µM*,-23,-8%,-4%,-37
Cc1ccc(OCCSc2nc3ccc(NC(=O)c4cccs4)cc3s2)cc1,·,-5%,·,-4%,0%,2
Cc1ccc(N=CC=C2OC(C)(C)C(C)(C)O2)c(C)c1,4%,0%,19,-12%,?,1
Cc1cc(N2CCCCCC2)nc2ccc(F)cc12,1%,28µM*,5,5%,?,3
OCCc1ccc(-c2ccc(Cl)cc2)o1,9%,-12%,6,3%,1%,8
CCOC(=O)[C@H](CS)NCCN[C@@H](CS)C(=O)OCC,·,·,·,·,·,0
Cc1ccc(C)c(NC(=O)C(CC(C)C)N2Cc3ccccc3C2=O)c1 (stereo not given),·,0%,·,-13%,?,-17
COc1ccc(-c2cc(C(=O)NCCN3CCOCC3)c3ccccc3n2)cc1,7%,35µM*,-7,-4%,3%,0
CC(C)c1ccc(NC(=S)NN(c2ccccc2)c2ccccc2)cc1,-1%,-4%,0,?,5.6µM*,-21
CC(C)C(=O)Nc1cccc(COc2ccc(CN(Cc3ccccc3)C(=O)OC(C)(C)C)cc2)c1,3%,-2%,105,3%,?,36*
N#Cc1nc(-c2ccco2)oc1N1CCC(Cc2ccccc2)CC1,4%,25µM*,21,3%,0%,-1
CC(C#Cc1ccc2c(c1)COc1c3ccccc3nn1-2)OC(C)(C)C (stereo not given),4%,1%,82,4%,20%,52*
CCc1nc(CN2CCCC(C(=O)Nc3ccc(-c4cccc(OC)c4)cc3)C2)c(C)[nH]1 (stereo not given),11%,-10%,-2,5%,?,0
